# Results reported in PubChem BioAssay AID1856 (The Scripps Research Institute Molecular Screening Center, 2009).
# The campaign covered roughly 1,300 compounds. Fewer than 10 were called active. The rule behind the calls is not given here. The list is a sample of the results.
# Test system: metallo-beta-lactamase IMP-1 (Pseudomonas aeruginosa)
# Assay: IMP-1 enzyme inhibition by VIM-2 hits – biochemical, epi-absorbance readout, triplicate, selectivity assay for selective VIM-2 inhibitor project, confirmation (AID 1856);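 note: 0% = enzyme with vehicle and 100% = vehicle without enzyme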
# Settings: purified IMP-1, nitrocefin hydrolysis, epi-absorbance fluorescence; at 5.6 µM; stronger effect = higher value
row,Structure (SMILES),inhibition
1,C=CCn1c(-c2ccccc2OCC)n[nH]c1=S,-2.2% (inactive)
2,Cc1cc(NCc2ccco2)n2c(nc3ccccc32)c1C#N,-3.37% (inactive)
3,O=C(COc1cc2oc(=O)c3c(c2cc1Cl)CCC3)NCCCN1CCOCC1,-1.87% (inactive)
4,CCN(CC)c1ccc2cc(C(N)=O)/c(=N\NC(=O)c3ccncc3)oc2c1,-2.41% (inactive)
5,Cc1cccn2c(=O)c(C=O)c(Nc3ccc(S(N)(=O)=O)cc3)nc12,-3.66% (inactive)
6,COc1nc(N=C(N)N)nc2c(C)cccc12,-3.85% (inactive)
7,COc1cc(NC(=O)C2=C(C)OCCS2)c(Cl)cc1C(=O)NCCN1CCN(C)CC1,-2.62% (inactive)
8,CCN1CCN(CCNC(=O)c2ccc3c(c2)NC(=O)/C(=C\c2ccc(OC)c(OC)c2)S3)CC1,-3.87% (inactive)
9,Cn1c(-c2sccc2OCc2cccc(C(F)(F)F)c2)n[nH]c1=S,-2.3% (inactive)
10,CCOC(=O)N1CCN(C(=O)C2CCN(c3ncnc4c3sc3cccc(F)c34)CC2)CC1,-2.28% (inactive)
11,Cc1cc(-c2ccc(/C=N/n3cnnc3)o2)c([N+](=O)[O-])cc1C,-2.82% (inactive)
12,CNC(=O)c1ccsc1NC(=O)c1ccc(S(=O)(=O)N2CCOCC2)cc1,-2.75% (inactive)
13,Cc1cc(C)c2nc3nc(C)cc(C)c3c(N)c2c1,-3.37% (inactive)
14,COc1ccc(-c2nn3c(-c4ccccc4)nnc3s2)cc1OC,-2.66% (inactive)
15,CCc1cc(=O)oc2cc(C)cc(OCC(=O)N3CCC[C@@H]3C(=O)O)c12,-3.22% (inactive)
16,NC(=O)C1CCN(C(=O)COc2ccc3c4c(c(=O)oc3c2)CCC4)CC1,-2.5% (inactive)
17,COc1cc(/C=N/Nc2nn3cnnc3c3ccccc23)cc(OC)c1OC,-2.07% (inactive)
18,Cc1cc([N+](=O)[O-])c(-c2ccc(/C=N/n3cnnc3)o2)cc1Cl,-2.7% (inactive)
19,COc1ccc(Nc2cc(C)nc(-n3nc(C)cc3C)n2)cc1,-4.36% (inactive)
20,COc1cc(-c2nn3c(-c4cccc(C)c4)nnc3s2)cc(OC)c1OC,-3.37% (inactive)
21,CCN1CCCC1CNC(=O)c1cc2c(=O)n(C)c3ccccc3c2n1C (configuration not stated),-1.43% (inactive)
22,COC(=O)c1c(NC(=O)c2ccc(S(=O)(=O)N3CCOCC3)cc2)sc2c1CCN(C(C)C)C2,-3.07% (inactive)
23,Cc1nc2ccccc2c2oc(C(=O)NCCCN3CCC(C)CC3)cc12,-2.57% (inactive)
24,O=C(NCCCN1CCOCC1)c1cnn2c(-c3ccccc3)cc(-c3ccccc3)nc12,-1.31% (inactive)
25,CCOc1cc(/C=C2\SC(N3CCCC(C)C3)=NC2=O)ccc1O (configuration not stated),-1.58% (inactive)
26,CN1CCN(c2ccc(NC(=O)c3ccc4c(c3)[nH]c(=O)n4Cc3ccc(F)cc3)cc2)CC1,-2.45% (inactive)

row,Structure (SMILES),inhibition
1,Nc1cccc2c1C(=O)N(Cc1nnc(-c3ccccc3Br)o1)C2=O,-1.84% (inactive)
2,O=C(NC(=S)Nc1ccccc1C(=O)O)c1ccc(-c2ccc(Br)cc2)o1,-2.92% (inactive)
3,Cn1c2ccccc2c(=O)c2c(O)cccc21,1.94% (inactive)
4,O=c1[nH]c(-c2ccccc2)c(-c2ccccc2)[nH]1,-1.69% (inactive)
5,COc1ccc(/C=N/N(C)C2=NS(=O)(=O)c3ccccc32)cc1OC,-2.33% (inactive)
6,CCOc1cc(/C=C2\SC(N3CCCCC3)=NC2=O)ccc1O,-4.28% (inactive)
7,CCN1CCN(C(=O)Cn2nc(C)n3c(cc4c(OC)cccc43)c2=O)CC1,-3.39% (inactive)
8,Clc1cc(-c2ccc(/C=N/n3cnnc3)o2)ccc1Br,-2.66% (inactive)
9,Nc1nnc2c(C(F)(F)F)nc3ccccc3n12,-2.31% (inactive)
10,Cc1ccc(Cl)cc1-c1ccc(/C=N/n2cnnc2)o1,-3.92% (inactive)
11,COc1ccc(CCn2c(=N)c(C(=O)NCC3CCCO3)cc3c(=O)n4cccc(C)c4nc32)cc1OC (configuration not stated),-3.13% (inactive)
12,COC(=O)c1ccc(-c2noc(CN(Cc3ccccn3)CC3CCCO3)n2)cc1 (configuration not stated),-4.37% (inactive)
13,CCOCCCNc1c(CC)c(C)c(C#N)c2nc3ccccc3n12,-2.98% (inactive)
14,O=C1Nc2cc(C(=O)N3CCC(N4CCCCC4)CC3)ccc2S/C1=C\c1ccccc1,-4.01% (inactive)
15,CCC1CCCCN1CCCNC(=O)c1cc2c(Cl)nc3ccccc3c2s1 (configuration not stated),-2% (inactive)
16,Cc1ccc2nc(C)c3c(c2c1)N(c1ccccc1)CC3,-3.39% (inactive)
17,Fc1ccc(-c2ccc(CNCc3ccccn3)o2)cc1Cl,-3.51% (inactive)
18,CC(NS(=O)(=O)c1ccccc1)c1n[nH]c(=S)n1-c1ccccc1 (configuration not stated),-3.01% (inactive)
19,Cn1c(=O)c2c(nc(N3CCOCC3)n2CCNC2=NCCC2)n(C)c1=O,-2.77% (inactive)
20,CCN(CC)CCOc1ccc2c(c1)C(=NNC(=O)c1ccccn1)c1cc(OCCN(CC)CC)ccc1-2,-6.88% (inactive)
21,CC(=O)c1ccc(-c2ccc(Cn3c(C)nc4cc(N)c(C)nc43)cc2)cc1,-2.57% (inactive)
22,CCCc1ccc(OCCNC(=O)c2ccco2)cc1,-3.83% (inactive)
23,CN(C)CCNc1ccc(-c2n[nH]c(=O)c3ccccc23)cc1[N+](=O)[O-],-3.19% (inactive)
24,COc1ccc(Cc2nnc(NS(=O)(=O)Cc3ccccc3)s2)cc1,-2.35% (inactive)
25,CC(C)(C)CC(=O)Nc1nnc(SCC(=O)NCc2cccs2)s1,-4.47% (inactive)
26,CC1CCCC(C)N1CCCNC(=O)c1cc2c(=O)n(C)c3ccccc3c2n1C (configuration not stated),-3.58% (inactive)
